# PubChem BioAssay (NCI)
# About 79,000 compounds went through this panel and 15% of them were active in at least one assay; those are over-represented in the sample as a whole. Unmarked numbers belong to inactive results. The source made the active and inactive calls. Rule as the data show it: active = growth inhibition above about 70%; inactive = the rest.
# How the values were obtained:
# [1] = NCI Yeast Anticancer Drug Screen. Data for the rad52 strain (AID 147);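 also: 0% = growth of vehicle-treated control cultures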; conditions: S. cerevisiae rad52 mutant growth inhibition, hits give high values
# Procedure, shortened: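 Vehicle-treated cultures served as the reference for growth inhibition of compound-exposed yeast bearing a DNA repair mutation.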
# [2] = NCI Yeast Anticancer Drug Screen. Data for the wt1 strain (AID 149);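 also: 0% = growth of vehicle-treated wt1 cultures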; conditions: S. cerevisiae wt1 strain (SPY 50644) growth inhibition, hits give high values
# Procedure, shortened: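 Vehicle-normalised growth inhibition; strain wt1; compound exposure.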
# [3] = NCI Yeast Anticancer Drug Screen. Data for the rad50EPP+ strain (AID 151);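 also: 0% = growth of vehicle-treated control cultures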; conditions: S. cerevisiae rad50 mutant strain, hits give high values
# Procedure, shortened: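 In this screen, rad50EPP+ yeast were exposed to compounds. Growth inhibition was scored against vehicle-treated controls.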
# [4] = NCI Yeast Anticancer Drug Screen. Data for the rad50 strain (AID 155);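 also: 0% = growth of vehicle-only cultures of the same strain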; conditions: S. cerevisiae rad50 strain growth inhibition, hits give high values
# Procedure, shortened: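 A DNA repair-deficient yeast mutant serves as the test organism; compound-induced growth inhibition is calculated against vehicle-treated cells.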
# [5] = NCI Yeast Anticancer Drug Screen. Data for the mec2-1 strain (AID 157); conditions: S. cerevisiae mec2-1 strain, hits give high values
# Procedure, shortened: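 Vehicle-treated cultures served as reference for growth inhibition of compound-exposed mec2-1 yeast.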
# [6] = NCI Yeast Anticancer Drug Screen. Data for the rad14 strain (AID 159);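 also: 0% = growth of vehicle-treated control cultures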; conditions: S. cerevisiae rad14 strain growth inhibition, hits give high values
# Procedure, shortened: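 Vehicle-treated cultures served as the baseline for growth inhibition of a DNA repair-mutant yeast strain exposed to each compound.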
# [7] = NCI Yeast Anticancer Drug Screen. Data for the sgs1 mgt1 strain (AID 161);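 also: 0% = growth of cultures given vehicle only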; conditions: S. cerevisiae sgs1 mgt1 strain, hits give high values
# Procedure, shortened: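 Genetically altered yeast, compound exposure, growth inhibition relative to vehicle.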
# [8] = NCI Yeast Anticancer Drug Screen. Data for the CLN2oe strain (AID 163);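 also: 0% = growth of vehicle-only control cultures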; conditions: S. cerevisiae CLN2oe strain, hits give high values
# Procedure, shortened: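 Inhibition relative to vehicle-treated yeast is reported. Cells: strain with genetic alteration in cell-cycle control, grown with compound.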
# [9] = NCI Yeast Anticancer Drug Screen. Data for the cln2 rad14 strain (AID 165);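 also: 0% = growth equal to vehicle treated cultures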; conditions: S. cerevisiae cln2 rad14 strain, hits give high values
# Procedure, shortened: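 Each compound was tested on cln2 rad14 yeast. Inhibition of growth was calculated against vehicle-exposed controls.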
# [10] = NCI Yeast Anticancer Drug Screen. Data for the bub3 strain (AID 167); conditions: S. cerevisiae bub3 mutant strain, hits give high values
# Procedure, shortened: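 Inhibition values come from growth of compound-treated mutant yeast normalised to vehicle-treated controls.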
# [11] = NCI Yeast Anticancer Drug Screen. Data for the wt2 strain (AID 169);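 also: 0% = growth of vehicle-treated yeast cultures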; conditions: S. cerevisiae wt2 strain growth inhibition, hits give high values
# Procedure, shortened: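 Inhibition of yeast growth was determined after compound treatment, normalised to controls receiving only vehicle.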
# [12] = NCI Yeast Anticancer Drug Screen. Data for the mlh1 strain (AID 171);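 also: 0% = growth of vehicle-treated control cultures of the same strain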; conditions: S. cerevisiae mlh1 strain growth inhibition, hits give high values
# Procedure, shortened: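 Vehicle-normalised growth inhibition of a repair- or checkpoint-altered yeast strain following compound treatment.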
# [13] = NCI Yeast Anticancer Drug Screen. Data for the sgs1 strain (AID 173);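 also: 0% = growth of vehicle-only control cultures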; conditions: S. cerevisiae sgs1 mutant, hits give high values
# Procedure, shortened: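 Screen format: yeast with repair or checkpoint alterations, compound exposure, growth read relative to vehicle.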
# [14] = NCI Yeast Anticancer Drug Screen. Data for the mlh1 rad18 strain (AID 175); conditions: S. cerevisiae mlh1 rad18 strain growth inhibition, hits give high values
# Procedure, shortened: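 Vehicle-treated cultures served as the reference for growth inhibition in a yeast strain carrying DNA damage repair alterations exposed to each compound.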
# [15] = NCI Yeast Anticancer Drug Screen. Data for the rad18 strain (AID 177); conditions: S. cerevisiae rad18 mutant growth inhibition, hits give high values
# Procedure, shortened: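 Test articles were incubated with altered yeast defective in DNA damage repair. Results are given as inhibition of growth versus vehicle.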
# [16] = NCI Yeast Anticancer Drug Screen. Data for the mgt1 strain (AID 153); conditions: S. cerevisiae mgt1 mutant growth inhibition, hits give high values
# Procedure, shortened: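 mgt1 strain exposed; growth vs vehicle control recorded as inhibition.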
# [17] = at 5.0 µM (retest, dose inferred, filed as 0.5)
# [18] = at 50.0 µM (retest, dose inferred, filed as 5.0)
smiles,measurement,setting,value
COC(=O)c1cc(-c2ccc(C)cc2)[nH]c(=O)c1C#N,growth inhibition,[1]; at 1.2 µM,-2%
same,growth inhibition,[1]; at 3.7 µM,0%
same,growth inhibition,[1]; at 11.0 µM,1%
same,growth inhibition,[1]; at 33.0 µM,-1%
same,growth inhibition,[1]; at 100.0 µM,-4%
same,growth inhibition,[2]; at 1.2 µM,-2%
same,growth inhibition,[2]; at 3.7 µM,-1%
same,growth inhibition,[2]; at 11.0 µM,-1%
same,growth inhibition,[2]; at 33.0 µM,-1%
same,growth inhibition,[2]; at 100.0 µM,0%
same,growth inhibition,[3]; at 1.2 µM,-5%
same,growth inhibition,[3]; at 3.7 µM,-4%
same,growth inhibition,[3]; at 11.0 µM,-5%
same,growth inhibition,[3]; at 33.0 µM,-6%
same,growth inhibition,[3]; at 100.0 µM,-4%
same,growth inhibition,[4]; at 1.2 µM,-1%
same,growth inhibition,[4]; at 3.7 µM,-2%
same,growth inhibition,[4]; [17],-5%
same,growth inhibition,[4]; at 11.0 µM,0%
same,growth inhibition,[4]; at 33.0 µM,-4%
same,growth inhibition,[4]; [18],9%
same,growth inhibition,[4]; at 50.0 µM,86.5% (active)
same,growth inhibition,[4]; at 100.0 µM,-2%
same,growth inhibition,[5]; at 1.2 µM,0%
same,growth inhibition,[5]; at 3.7 µM,0%
same,growth inhibition,[5]; [17],11%
same,growth inhibition,[5]; at 11.0 µM,-2%
same,growth inhibition,[5]; at 33.0 µM,-1%
same,growth inhibition,[5]; [18],24%
same,growth inhibition,[5]; at 50.0 µM,56.9%
same,growth inhibition,[5]; at 100.0 µM,10%
same,growth inhibition,[6]; at 1.2 µM,1%
same,growth inhibition,[6]; at 3.7 µM,-6%
same,growth inhibition,[6]; at 11.0 µM,-6%
same,growth inhibition,[6]; at 33.0 µM,-19%
same,growth inhibition,[6]; at 100.0 µM,-11%
same,growth inhibition,[7]; [17],-4%
same,growth inhibition,[7]; [18],20%
same,growth inhibition,[7]; at 50.0 µM,84.3% (active)
same,growth inhibition,[8]; at 1.2 µM,-3%
same,growth inhibition,[8]; at 3.7 µM,1%
same,growth inhibition,[8]; at 11.0 µM,-1%
same,growth inhibition,[8]; at 33.0 µM,3%
same,growth inhibition,[8]; at 100.0 µM,4%
same,growth inhibition,[9]; [17],30%
same,growth inhibition,[9]; [18],43%
same,growth inhibition,[9]; at 50.0 µM,66%
same,growth inhibition,[10]; at 1.2 µM,-8%
same,growth inhibition,[10]; at 3.7 µM,-6%
same,growth inhibition,[10]; [17],33%
same,growth inhibition,[10]; at 11.0 µM,6%
same,growth inhibition,[10]; at 33.0 µM,-2%
same,growth inhibition,[10]; [18],16%
same,growth inhibition,[10]; at 50.0 µM,52.6%
same,growth inhibition,[10]; at 100.0 µM,-7%
same,growth inhibition,[11]; at 1.2 µM,-2%
same,growth inhibition,[11]; at 3.7 µM,0%
same,growth inhibition,[11]; at 11.0 µM,-2%
same,growth inhibition,[11]; at 33.0 µM,-2%
same,growth inhibition,[11]; at 100.0 µM,-2%
same,growth inhibition,[12]; at 1.2 µM,-6%
same,growth inhibition,[12]; at 3.7 µM,-2%
same,growth inhibition,[12]; at 11.0 µM,0%
same,growth inhibition,[12]; at 33.0 µM,0%
same,growth inhibition,[12]; at 100.0 µM,-21%
same,growth inhibition,[13]; at 1.2 µM,-4%
same,growth inhibition,[13]; at 3.7 µM,-1%
same,growth inhibition,[13]; at 11.0 µM,-1%
same,growth inhibition,[13]; at 33.0 µM,-2%
same,growth inhibition,[13]; at 100.0 µM,-4%
same,growth inhibition,[14]; [17],0%
same,growth inhibition,[14]; [18],-1%
same,growth inhibition,[14]; at 50.0 µM,90.2% (active)
same,growth inhibition,[15]; at 1.2 µM,-17%
same,growth inhibition,[15]; at 3.7 µM,-11%
same,growth inhibition,[15]; at 11.0 µM,-16%
same,growth inhibition,[15]; at 33.0 µM,-11%
same,growth inhibition,[15]; at 100.0 µM,-18%
CN(CCc1ccccn1)c1ccc2c(c1)Cc1ccccc1-2,growth inhibition,[1]; at 1.2 µM,1%
same,growth inhibition,[1]; at 3.7 µM,11%
same,growth inhibition,[1]; at 11.0 µM,54%
same,growth inhibition,[1]; at 33.0 µM,45%
same,growth inhibition,[1]; at 100.0 µM,53%
same,growth inhibition,[2]; at 1.2 µM,1%
same,growth inhibition,[2]; at 3.7 µM,7%
same,growth inhibition,[2]; at 11.0 µM,6%
same,growth inhibition,[2]; at 33.0 µM,5%
same,growth inhibition,[2]; at 100.0 µM,2%
same,growth inhibition,[3]; at 1.2 µM,29%
same,growth inhibition,[3]; at 3.7 µM,68%
same,growth inhibition,[3]; at 11.0 µM,91% (active)
same,growth inhibition,[3]; at 33.0 µM,89% (active)
same,growth inhibition,[3]; at 100.0 µM,88% (active)
same,growth inhibition,[16]; at 1.2 µM,-3%
same,growth inhibition,[16]; at 3.7 µM,-4%
same,growth inhibition,[16]; at 11.0 µM,1%
same,growth inhibition,[16]; at 33.0 µM,3%
same,growth inhibition,[16]; at 100.0 µM,19%
same,growth inhibition,[4]; at 1.2 µM,4%
same,growth inhibition,[4]; at 3.7 µM,26%
same,growth inhibition,[4]; [17],20%
same,growth inhibition,[4]; at 11.0 µM,69%
same,growth inhibition,[4]; at 33.0 µM,68%
same,growth inhibition,[4]; [18],57%
same,growth inhibition,[4]; at 50.0 µM,90.2% (active)
same,growth inhibition,[4]; at 100.0 µM,67%
same,growth inhibition,[5]; at 1.2 µM,-1%
same,growth inhibition,[5]; at 3.7 µM,8%
same,growth inhibition,[5]; [17],5%
same,growth inhibition,[5]; at 11.0 µM,26%
same,growth inhibition,[5]; at 33.0 µM,20%
same,growth inhibition,[5]; [18],1%
same,growth inhibition,[5]; at 50.0 µM,4.05%
same,growth inhibition,[5]; at 100.0 µM,20%
same,growth inhibition,[7]; [17],9%
same,growth inhibition,[7]; [18],82% (active)
same,growth inhibition,[7]; at 50.0 µM,83.3% (active)
same,growth inhibition,[8]; at 1.2 µM,-5%
same,growth inhibition,[8]; at 3.7 µM,-16%
same,growth inhibition,[8]; at 11.0 µM,-11%
same,growth inhibition,[8]; at 33.0 µM,-16%
same,growth inhibition,[8]; at 100.0 µM,-5%
same,growth inhibition,[9]; [17],0%
same,growth inhibition,[9]; [18],10%
same,growth inhibition,[9]; at 50.0 µM,-2.25%
same,growth inhibition,[10]; at 1.2 µM,0%
same,growth inhibition,[10]; at 3.7 µM,-4%
same,growth inhibition,[10]; [17],-12%
same,growth inhibition,[10]; at 11.0 µM,13%
same,growth inhibition,[10]; at 33.0 µM,21%
same,growth inhibition,[10]; [18],30%
same,growth inhibition,[10]; at 50.0 µM,18.4%
same,growth inhibition,[10]; at 100.0 µM,20%
same,growth inhibition,[11]; at 1.2 µM,-1%
same,growth inhibition,[11]; at 3.7 µM,-2%
same,growth inhibition,[11]; at 11.0 µM,5%
same,growth inhibition,[11]; at 33.0 µM,4%
same,growth inhibition,[11]; at 100.0 µM,26%
same,growth inhibition,[12]; at 1.2 µM,0%
same,growth inhibition,[12]; at 3.7 µM,3%
same,growth inhibition,[12]; at 11.0 µM,17%
same,growth inhibition,[12]; at 33.0 µM,15%
same,growth inhibition,[12]; at 100.0 µM,31%
same,growth inhibition,[13]; at 1.2 µM,26%
same,growth inhibition,[13]; at 3.7 µM,71% (active)
same,growth inhibition,[13]; at 11.0 µM,88% (active)
same,growth inhibition,[13]; at 33.0 µM,87% (active)
same,growth inhibition,[13]; at 100.0 µM,88% (active)
same,growth inhibition,[14]; [17],20%
same,growth inhibition,[14]; [18],72% (active)
same,growth inhibition,[14]; at 50.0 µM,77.4% (active)
same,growth inhibition,[15]; at 1.2 µM,46%
same,growth inhibition,[15]; at 3.7 µM,89% (active)
same,growth inhibition,[15]; at 11.0 µM,95% (active)
same,growth inhibition,[15]; at 33.0 µM,94% (active)
same,growth inhibition,[15]; at 100.0 µM,94% (active)
